Experimental data taken from PubChem BioAssay AID652283 (National Center for Advancing Translational Sciences (NCATS), 2013).
Records with an inconclusive call do not appear. Values without a mark were called inactive. Active and inactive are the calls of the source. The call rests on the fitted dose curve; in most records, active means well fitted inhibition curve with a large enough effect; inconclusive means small, poorly fitted or top-dose-only effect; inactive means no such curve, though single readings can be large or run the other way.

Assay: qHTS Assay for Lipid Storage Modulators: COS7 Assay against Probe and Analogs
Conditions: COS7 lipid droplet area, BODIPY imaging, 18 h; cells loaded with 400 µM oleic acid
Source text: Storing lipids as a reservoir for energy or the anabolism of elementary metabolites is a common feature of probably all cells and is conserved from bacteria to humans. The universal cellular lipid storage organelle is the so-called lipid storage droplet (LD). Although ubiquitous, LDs share a simple structure composed of a hydrophobic core that harbors the storage lipids, which is shielded by a droplet-specific phospholipid monolayer to which proteins are attached. The current model of LD biogenesis involves an incorporation of the lipid core into the membrane leaflets of the endoplasmic reticulum (ER) followed by a subsequent budding-like maturation of a LD, which ultimately pinches off. Once released, LD volume can increase by localized lipogenesis or fusion of existing droplets. Storage lipids are re-mobilized enzymatically by lipase activity. Lipase regulation in the adipocyte is heavily studied and involves multiple components including catecholamine signaling, the LD-associated proteins Perilipin and comparative gene identification-58 (CGI-58) and at least two lipases named hormone sensitive lipase (HSL) and adipocyte triglyceride lipase (ATGL). LD regulation outside of the adipocyte is poorly understood and only few components are known. However, there is an urgent need to learn more about ectopic fat depots as mislocalized storage of lipids, for example in the liver or muscle, is an eminent health problem associated with insulin resistance or the metabolic syndrome. We developed a laser-scanning cytometer assay to enable 1,536-well screening and combined the results of the small molecules screen with an RNAi database based on lipid storage. In this assay we tested analogs of the probe against a mammalian cell line (COS7), to see if these small molecules could disrupt lipid storage. NIH Molecular Libraries Probe Production Centers Network [MLPCN] NIH Chemical Genomics Center [NCGC] MLPCN Grant: MH085686 Assay Submitter (PI): Mathias Beller, Max-Planck-Institut fur Biophysikalische Chemie
COS7 cells were obtained from ATCC (CRL-1651), 5500 cells/well were dispensed into Corning 96 well imaging plate (catalog # 3340), and cultured in 100 uL of 1:1 DMEM medium (PAA) contain 10% fetal bovine serum (FBS) for 24 hours at 37 degrees C, 95% humidity, and 5% CO2. The medium was exchanged for compound treatment. Compound treatment occurred in 150 microL serum reduced medium (5% FBS) and 0.2% DMSO in presence of 400 microM oleic acid for 17-18 h. Cells were then fixed (3.7 % formaldehyde in PBS, 5 min), permeabilized (0.1% Triton X100, 5 min) and washed three times with PBS. Lipid droplets (1:2000 BODIPY 493/503) and nuclei (1:1000 Hoechst 33342) were stained for 1h. Imaging was performed in a Zeiss Axiovert automatic microscope. Number of lipid droplet accumulated in […] cells were analyzed using visual examination of the microscopic images and additional quantification by image segmentation using Cell Profiler.
For CCOc1ccc(CCNC(=O)c2cc3sccc3n2Cc2ccccc2)cc1OCC, the Potency was 0.935 µM (active).
For CCOc1ccc(CCNC(=O)c2cc3sccc3n2Cc2ccccn2)cc1OCC, the Potency was 1.48 µM (active).
CCOc1ccc(CCNC(=O)c2ccccn2)cc1OCC showed a max response of 1.41%.
For O=C(NC1CCCc2c1cnn2-c1ccc(F)cc1F)C1CCCCC1 (stereo not given), the max response was 3.71%.
For CCOC(=O)C1CCN(C(=O)C(C)(C)NC(=O)Nc2ccccc2Cl)CC1, the Potency was 13.2 µM (active).
With COc1cccc(-n2ncc3c2CCCC3NC(=O)c2ccccn2)c1 (stereo not given) the Potency was 5.9 µM (active).
For O=C(NC1CCCc2c1cnn2-c1ccc(F)cc1F)c1ccccc1 (stereo not given), the Potency was 14.8 µM (active).
For CCOc1ccc(CCNC(=O)Cc2ccccc2)cc1OCC, the max response was -10.6%.
For CCOc1ccc(CCNC(=O)c2cccc(C(=O)c3ccccc3)c2)cc1OCC, the Potency was 14.8 µM (active).
Work on O=C(NC1CCCc2c1cnn2-c1ccc(F)cc1F)c1cnccn1 (stereo not given) yielded a max response of -14.9%.
For CCOc1ccc(CCNC(=O)c2ccc3ccccc3n2)cc1OCC, the max response was -25%.
With O=C(NCCc1ccc(OCC(F)(F)F)c(OCC(F)(F)F)c1)c1cc2sccc2n1Cc1ccccc1 the Potency was 2.96 µM (active).
Work on CCOC(=O)C1CCN(C(=O)C2(NC(=O)Nc3ccccc3Cl)CC2)CC1 yielded a max response of -17.2%.
For CC1(C)CCC(c2ccc(Cl)cc2)=C(CN2CCN(c3ccc(C(=O)NS(=O)(=O)c4ccc(N[C@H](CCN5CCOCC5)CSc5ccccc5)c(S(=O)(=O)C(F)(F)F)c4)cc3)CC2)C1, the Potency was 3.72 µM (active).
In the case of COc1ccc(-n2ncc3c2CCCC3NC(=O)c2ccccn2)cc1 (stereo not given), the Potency is reported as 4.69 µM (active).
In the case of CCOc1cc(CCNC(=O)c2cc3sccc3n2Cc2ccccc2)cc(F)c1OCC, the Potency is reported as 2.35 µM (active).
For CCOC(=O)C1CCN(C(=O)C(C)(C)NC(=O)Nc2cccc(C(=O)OC)c2)CC1, the max response was 9.87%.
In the case of CC(C)(C)OC(=O)NCCOCCOCCOc1ccc(-n2ncc3c2CCCC3NC(=O)c2ccccn2)cc1 (stereo not given), the Potency is reported as 18.7 µM (active).
O=C(c1cc2sccc2n1Cc1ccccc1)N(CCc1ccc(O)c(O)c1)Cc1ccccc1 gave a max response of 10.7%.
Cc1cccc(-c2ccc3ncnc(NCc4cccc(F)c4)c3c2)c1 showed a max response of -9.55%.
For CCOc1ccc(CCNC(=O)c2cc3sccc3n2Cc2ccc(Cl)c(F)c2)cc1OCC, the Potency was 0.296 µM (active).
In the case of CCOC(=O)C1CCN(C(=O)C(C)(C)NC(=O)Nc2ccc(CN3CCOCC3)cc2)CC1, the max response is reported as -3.75%.
With CCOc1ccc(CCNC(=O)C2=C(C)OCCO2)cc1OCC the max response was 10.4%.
For CCOc1ccc(CCNC(=O)c2ccnn2Cc2cccc(C)c2)cc1OCC, the Potency was 13.2 µM (active).
With CCOc1cc2c(cc1OCC)CN(C(=O)c1cc3sccc3n1Cc1ccccc1)CC2 the Potency was 3.32 µM (active).
Work on O=C(NC1CCCc2c1cnn2-c1ccc(F)cc1F)c1cccc(=O)[nH]1 (stereo not given) yielded a max response of 14.9%.
With CCOc1ccc(CCNC(=O)c2cc3sccc3n2CC=C(C)C)cc1OCC the Potency was 2.35 µM (active).
With CCOc1ccc(CCNC(=O)c2csc(Br)n2)cc1OCC the max response was -17.2%.
CCOC(=O)C1CCN(C(=O)C(C)(C)NC(=O)Nc2ccc(F)c(F)c2)CC1 gave a max response of -20.8%.
Compound COc1cc(Nc2ncc(F)c(Nc3ccc4c(n3)NC(=O)C(C)(C)O4)n2)cc(OC)c1OC has a max response of -7.73%.
Compound O=C(NC1CCCc2c1cnn2-c1ccc(F)cc1F)c1cnon1 (stereo not given) has a max response of 13.2%.
CC(C)(NC(=O)Nc1ccccc1Cl)C(=O)N1CCC(C(=O)O)CC1 gave a max response of 21.7%.
For CCOc1ccc(CCN(C)C(=O)c2cc3sccc3n2Cc2ccccc2)cc1OCC, the Potency was 11.8 µM (active).
With CCOc1ccc(CCNC(=O)c2cc3sccc3n2C)cc1OCC the Potency was 8.33 µM (active).
CCOC(=O)C1CCN(C(=O)C2(NC(=O)Nc3ccccc3Cl)CCCCC2)CC1 showed a max response of -103%.
With CCOc1ccc(CCNC(=O)c2cc3ccccc3n2Cc2ccc(Cl)c(F)c2)cc1OCC the Potency was 0.332 µM (active).
CC(C)(C)OC(=O)N1CCCCC1C(=O)NC1CCCc2c1cnn2-c1ccc(F)cc1F (stereo not given) showed a max response of 7.96%.
For O=C(O)c1cccc(-c2noc(-c3ccccc3F)n2)c1, the max response was -6.12%.
For CCOc1ccc(CCNC(=O)c2cc3c(s2)CCC3)cc1OCC, the Potency was 11.8 µM (active).
Work on O=C(NCCc1ccc(O)c(O)c1)c1cc2sccc2n1Cc1ccccc1 yielded a max response of 20.9%.
